Screen size: about 2,400 compounds; about 950 (40%) were called active. Cut-off read from the data, not from the text of the source: active = inhibition above about 49%; inactive = the rest. Only a sample is shown.

The target in the assay is Trace amine-associated receptor 1 (Homo sapiens) (UniProt Q96RJ0). The assay is described as follows: human TAAR1 antagonists, retest of hits, confirmation, cell-based, fluorescence (AID 651785).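 Note: CHO-Ga16 host cells challenged with agonist PEA near its EC80; 0% = agonist at EC80 plus vehicle and 100% = vehicle with no agonist.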 To be noted: TAAR1-expressing cells, fluorescence antagonist read-out; at 3 µM; stronger effect = higher value.
Chain of Trace amine-associated receptor 1 (Homo sapiens) (Q96RJ0 whole entry, looked up, the tested form may be a part): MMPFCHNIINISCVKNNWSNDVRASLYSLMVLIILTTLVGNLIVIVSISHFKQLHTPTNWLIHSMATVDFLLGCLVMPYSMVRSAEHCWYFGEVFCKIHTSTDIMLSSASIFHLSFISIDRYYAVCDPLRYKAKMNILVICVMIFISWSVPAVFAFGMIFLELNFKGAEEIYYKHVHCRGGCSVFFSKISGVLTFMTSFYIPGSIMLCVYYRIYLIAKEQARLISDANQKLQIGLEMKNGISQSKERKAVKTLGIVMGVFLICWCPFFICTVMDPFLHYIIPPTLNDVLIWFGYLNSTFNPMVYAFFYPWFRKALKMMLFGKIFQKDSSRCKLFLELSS
Consider `Clc1ccc(Nc2ncnc3c2nnn3Cc2ccccc2)cc1`, for which the inhibition (commonly the relative decrease from the control value, in per cent) is 31% (inactive). On to `Cc1ccc(C)c(N2CCN(C(=O)CCCCCn3c(=S)[nH]c4ccc(N5CCOCC5)cc4c3=O)CC2)c1`, for which the inhibition was 54.2% (active). For the molecule `CC(=O)c1ccccc1OCc1ccc(C(=O)c2ccccc2)cc1`, the inhibition was 56.3% (active).

For the molecule `CCOc1cc(/C=N/NC(=O)c2cc(-c3ccccc3)nc3ccccc23)ccc1O`, the inhibition was 44.9% (inactive). Then `COC(=O)Cc1nnn2c1[C@H](C)[C@H](c1ccccc1Br)OCC2`, with 65.9% (active); and `C=CCc1cc(S(=O)(=O)c2ccc(O)c(CC=C)c2)ccc1O`, with 26.4% (inactive); and `O=C(NCc1ccc2c(c1)OCO2)c1c(-c2ccsc2)sc2ccccc12`, with 26.4% (inactive). Consider `COc1ccc(NC(=O)c2cc(-c3ccc(C)o3)nc3ccccc23)cc1`, for which the inhibition is 41.2% (inactive). As for `COc1ccc(C(=O)Oc2ccc(-c3nnco3)cc2)cc1S(=O)(=O)N1CCOCC1`, the inhibition was 47.2% (inactive). As to `COc1cc(/C=C2/C(=O)ON=C2C)ccc1OCc1ccccc1F`, the inhibition is 61.3% (active). With `COC(=O)[C@@]1(Sc2ccc(C)cc2)CC(=O)N(c2cccc(SC)c2)[C@@H]1c1ccccc1`, the inhibition was 47.3% (inactive). As for `Cc1ccc2c(c1)N(CC(=O)NCCc1ccc(Cl)cc1)C(=O)c1cccnc1O2`, the figure is 50.5% (active); as for `COc1ccc(-c2cc(C(=O)N(C)Cc3ccc(OC)c(OC)c3OC)c3ccccc3n2)cc1OC`, 56.9% (active); as for `COc1ccc(NC(=O)C2CCCN(S(=O)(=O)c3cccc4cccnc34)C2)cc1OC` (stereo not drawn), 45.3% (inactive). Then `O=C(CCc1ccccc1)Nc1cccc(-c2nnc(-c3ccco3)o2)c1`, with 49.1% (active).

For `O=C(NCCN1C(=O)S/C(=C\c2cccnc2)C1=O)c1ccc(S(=O)(=O)N2CCCC2)cc1`, the inhibition is 29.7% (inactive). `Cn1c2ccccc2c(=O)c2c(=O)n(Cc3ccco3)c(COc3ccccc3)nc21`: the inhibition was 51% (active). With `CCN=C1SC(CC(=O)Nc2ccc(C)cc2)C(=O)N1CC` (stereo not drawn), the inhibition is 59.2% (active). As for `Cc1ccc(NC(=O)c2ccc(CSc3ncnc4nc[nH]c34)cc2)c(C)c1`, the inhibition was 25.9% (inactive). Regarding `O=C1c2ccccc2C(=O)N1CCC#Cc1ccc2cc(C3(O)CCCCC3)oc(=O)c2c1`, the inhibition is 69.5% (active).

`COc1ccc(CCNC(=O)C(=O)NCC2OCCN2S(=O)(=O)c2ccc(OC)c(C)c2)cc1` (stereo not drawn): the inhibition is 26.8% (inactive). With `CSCCC(NC(=O)COc1ccccc1)C(=O)OCCOc1ccc(Br)cc1` (stereo not drawn), the inhibition is 17.8% (inactive). For `Cc1cccc(NC(=O)c2ccc(COc3ccccc3[N+](=O)[O-])o2)n1`, the inhibition was 35% (inactive). Consider `C[C@H](NC(=O)c1nc[nH]c1C(=O)NCC(=O)OC(C)(C)C)C(=O)OCc1ccccc1`, for which the inhibition was 46.1% (inactive). Take `COc1ccc(OC)c2[nH]c(=O)c(CCNC(=O)C(=O)c3c[nH]c4ccccc34)cc12`: the inhibition was 49.5% (active). For the molecule `Cc1cccc(C)c1NC(=O)CNC(=O)C1CCCC1`, the inhibition was 2.87% (inactive). `COc1ccc(CCNC2=C(Cl)C(=O)N(Cc3ccccc3)C2=O)cc1OC`: the inhibition was 50.8% (active).

Regarding `COc1ccc(C(=O)Nc2cccc(NC(=O)c3ccc(OC)cc3OC)n2)c(OC)c1`, the inhibition was 45.9% (inactive). On to `CNC(=O)c1ccsc1NC(=O)c1ccc(S(=O)(=O)N2CCc3ccccc32)cc1`, for which the inhibition was 43.2% (inactive). For the molecule `COc1ccc(-c2nn(-c3ccccc3)cc2C(=O)Nc2nccs2)cc1OC`, the inhibition was 46.5% (inactive). Consider `Fc1ccc(/C=N/Nc2nc(-c3cccnc3)nc3ccccc23)cc1`, for which the inhibition is 41.7% (inactive). As for `O=S1(=O)c2c(cccc2N2CCCCC2)O[C@H](COCc2ccccc2)CN1C1CC1`, the figure is 32.1% (inactive); as for `O=C(N/N=C/c1ccc(OC(=O)c2ccccc2Cl)cc1)c1ccc(O)cc1`, 57% (active); as for `COc1ccc(CC(=O)Nc2c(C(N)=O)oc3ccccc23)cc1`, 28.8% (inactive).

On to `C=CCC[C@H](Cc1ccc(F)cc1)C(=O)OC[C@H](C)NC(=O)[C@H](CC=C)CC(=O)N(CCO)Cc1ccccc1`, for which the inhibition is 54% (active).

On to `O=C(COC(=O)c1ccccc1SCC(=O)N1CCCC1)Nc1ccccc1OC(F)F`, for which the inhibition is 52.2% (active). Take `C/C(=N\Nc1ncc(Cl)cc1Cl)c1ccc(S(=O)(=O)NCc2ccco2)cc1`: the inhibition was 33% (inactive). As for `Cc1nc(N2CCN(c3ccccn3)CC2)c2c(C)c(C(=O)Nc3ccc(F)cc3)sc2n1`, the inhibition is 53% (active).

In the case of `COc1ccc(-c2cc(C(=O)Nc3ccccc3O)c3ccccc3n2)cc1`, the inhibition was 59% (active).

Regarding `CC(=O)Nc1ccc(NC(=O)COC(=O)C2CCC(C(C)(C)C)CC2)cc1` (stereo not drawn), the inhibition is 52.9% (active). Then `NNC(=O)CNC(c1ccccc1)c1cc(Cl)ccc1NC(=O)c1ccccc1` (stereo not drawn), with 34.3% (inactive); and `COc1cc2ccccc2cc1C(=O)Nc1ccc(NC(=O)c2cccs2)cc1`, with 45.9% (inactive); and `CSc1ncnc2c1ncn2CC(=O)C1CCC2C3CCC4=CC(=O)CCC4(C)C3CCC12C` (stereo not drawn), with 61.9% (active). For the molecule `O=C(COC(=O)CCCSc1nc2ccccc2[nH]1)Nc1ccc(Oc2ccccc2)cc1`, the inhibition was 50.7% (active). As for `CSc1nc(-c2ccccc2)nc(C(Cl)Cl)n1`, the figure is 36.6% (inactive); as for `Cc1onc(-c2c(F)cccc2Cl)c1C(=O)Nc1cccc(S(=O)(=O)N2CCCCC2)c1`, 46% (inactive); as for `Cc1cccc(NC(=O)c2nc[nH]c2C(=O)NCC(=O)OCc2ccccc2)c1`, 46% (inactive). Take `CC(C)(C)OC(=O)NCCCCCNC(=O)c1nc[nH]c1C(=O)NCc1ccccc1`: the inhibition was 37.2% (inactive). As for `O=c1[nH]c(CSc2ncc(-c3ccc(F)cc3)n2Cc2ccco2)nc2ccccc12`, the inhibition is 54% (active).

As for `CC/C(=N/Nc1ccccc1)c1cnnc(SC)n1`, the inhibition was 1.16% (inactive). Turning to `Cc1ccccc1OCC(=O)Nc1ccc(N2CCN(C(=O)C(C)C)CC2)c(Cl)c1`, the inhibition is 55.3% (active).

For the molecule `O=S(=O)(c1cccs1)N1CCCc2nc(-c3ccc(Br)cc3)ccc21`, the inhibition was 36.2% (inactive). With `Cc1nn(-c2ccccc2)c(C)c1NC(=O)COC(=O)c1cc(Cl)ccc1O`, the inhibition was 56.2% (active).

These data come from PubChem BioAssay AID651785 (The Scripps Research Institute Molecular Screening Center, 2012).
